Many of the other results were omitted from the sample, so hits are more common in it than they were.
PD-1 reversal: activators reversing PD-1 mediated T-cell inhibition. activation, % (test concentration not listed). 29,000 tested, under 10 active. primary human CD4 T cells, PD-L1 beads, CellTiter-Glo 96 h; call rule not given here;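 further: 0% = median vehicle wells and 100% = positive control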
STK33 inh: human STK33 kinase inhibition; Q9BYT3; ADP-Glo luminescence, MBP substrate; inhibition, % at 12.5 µM; 0.44% of 27,000 active; in the data active means inhibition above about 20%; inconclusive means no clear call, values can overlap the other calls
Target sequence (Q9BYT3 whole entry, looked up): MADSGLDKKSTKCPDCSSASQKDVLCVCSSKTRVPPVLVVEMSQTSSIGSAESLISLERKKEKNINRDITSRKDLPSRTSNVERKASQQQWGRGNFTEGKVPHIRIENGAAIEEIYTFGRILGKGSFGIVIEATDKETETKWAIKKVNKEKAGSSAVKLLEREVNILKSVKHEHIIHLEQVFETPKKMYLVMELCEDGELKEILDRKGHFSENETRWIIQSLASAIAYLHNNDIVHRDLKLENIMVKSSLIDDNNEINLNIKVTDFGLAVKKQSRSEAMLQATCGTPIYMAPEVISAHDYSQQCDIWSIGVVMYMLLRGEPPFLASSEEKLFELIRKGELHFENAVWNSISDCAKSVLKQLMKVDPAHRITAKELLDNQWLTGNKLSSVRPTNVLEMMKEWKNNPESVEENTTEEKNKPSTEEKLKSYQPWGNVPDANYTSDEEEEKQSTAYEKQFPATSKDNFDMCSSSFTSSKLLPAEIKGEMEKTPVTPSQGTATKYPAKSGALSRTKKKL
NOMO-1 viab: STK33 inhibitor candidate reducing NOMO-1 cell viability; 7.5% of 37,000 active; NOMO-1 AML viability, CellTiter-Glo luminescence, 72 h; inhibition, % (test concentration not listed); in the data active means inhibition above about 80%; inconclusive means no clear call, values can overlap the other calls
* = called active by the depositor; ? = inconclusive; · = no result given.

SMILES	PD-1 reversal	STK33 inh	NOMO-1 viab
C=C1C(=O)O[C@@H]2/C=C(\C)[C@H](OC(C)=O)C/C=C(/C)C[C@@H](OC(=O)/C(=C/CO)CO)C12 (stereo not given in full)	-8	4	108*
CC(=O)O[C@@H]1CC[C@@]2(C)C(C[C@@H](OC(C)=O)[C@@]3(C)C4=CC(=O)O[C@@H](c5ccoc5)[C@]4(C)CCC23)C1(C)C (stereo not given in full)	·	3	66
C[C@H]1CN([C@@H](C)CO)C(=O)Cc2cc(N(C)C)ccc2O[C@H]1CN(C)Cc1ccc(C(=O)Nc2ccccc2N)cc1	-1	·	141*
N/C(=N/C(=O)N1CCOCC1)c1ccccc1	3	0	-16
CC(=O)Nc1ccc(NC(=O)CN(c2ccc(Cl)c(C(F)(F)F)c2)S(C)(=O)=O)cc1	0	5	99*
Cc1nc(SCC(=O)Nc2ccc(F)cc2)nc2c1CCCC2	0	4	4
c1ccc(CNc2nc3ccccc3n2CCN2CCCCC2)nc1	1	0	11
CCOC(=O)C1=C(c2ccccc2)NC(=S)NC1CC (stereo not given)	-2	·	32
C[C@H]1CN([C@@H](C)CO)C(=O)Cc2cc(NC(=O)CCCN(C)C)ccc2O[C@@H]1CN(C)Cc1ccc(Oc2ccccc2)cc1	·	-9	25
C[C@@H]1CN([C@@H](C)CO)C(=O)c2cccc(NC(=O)Nc3ccc4c(c3)OCO4)c2O[C@@H]1CN(C)Cc1ccc(-c2ccccc2)cc1	-5	·	116*
Cc1sc(N)nc1C12CC3CC(CC(C3)C1)C2	-1	·	105*
CN1CCCC(CC2c3ccccc3Sc3ccccc32)C1 (stereo not given)	·	-6	50
O=C1CN(C(=O)/C=C/c2ccccc2)C(c2ccccc2)c2cc(Br)ccc2N1 (stereo not given)	-3	·	89*
C[C@H]1CN([C@@H](C)CO)C(=O)c2cccc(NC(=O)CCCCCC(=O)Nc3ccccc3N)c2O[C@H]1CN(C)CC1CC1	2	·	13
Brc1c(Br)c(Br)c2n[nH]nc2c1Br	4	20*	32
O=C(CSc1nc2ccccc2[nH]1)Nc1cccc(C(F)(F)F)c1	·	-1	43
COc1ccc(NC(=O)Nc2ccc3c(c2)C(=O)N([C@H](C)CO)C[C@H](C)[C@H](CN(C)Cc2ccncc2)OCCCC[C@@H](C)O3)cc1	0	0	2
O=C(CSC1CC(=O)N(c2cccc(Cl)c2)C1=O)Nc1ccc(Br)cc1 (stereo not given)	·	3	·
S=C(Nc1ccccn1)Nc1ccccn1	-2	1	37
O=C1/C(=C\c2c[nH]c3ccccc23)C(c2ccccc2)Oc2ccccc21 (stereo not given)	1	·	121*
C[C@H](CO)N1C[C@H](C)[C@@H](CN(C)Cc2ccc(C(=O)Nc3ccccc3N)cc2)Oc2c(NS(=O)(=O)c3ccc(Cl)cc3)cccc2C1=O	0	·	51
C=CCNC(=O)C1(O)c2ccccc2NC(=O)N1c1ccccc1 (stereo not given)	1	·	-26
CCOC(=O)c1c(NC(=O)c2nc3nc(C)cc(C(F)F)n3n2)sc(C)c1C	·	-1	21
COc1cc2oc(-c3ccc(O)c(O)c3)c(OC)c(=O)c2c(O)c1OC	·	1	·
CCc1ccc2nc(N3C(=O)C(=O)C(C(=O)c4ccco4)C3c3cc(OC)ccc3OC)sc2c1 (stereo not given)	·	-2	25
SMILES	PD-1 reversal	STK33 inh	NOMO-1 viab
COC(=O)c1cc(NC(=O)CC2Sc3ccccc3NC2=O)cc(C(=O)OC)c1 (stereo not given)	·	8	113*
COc1ccc(CN(C)C[C@@H]2Oc3ccc(NC(=O)Nc4ccccc4)cc3CC(=O)N([C@@H](C)CO)C[C@@H]2C)cc1	-1	0	51
Cc1ccc(NC(=O)CSc2nc3c(c(C(F)(F)F)n2)CCCC3)cc1C	0	-1	-6
N#CC1=C(N)C(C#N)(C#N)C(c2ccccc2)C2=C1CCCC2 (stereo not given)	-6	·	88*
CSC1=C(C#N)C(=O)NC(c2ccc(Cl)cc2)S1 (stereo not given)	-4	·	116*
O=C(COc1ccc2ccccc2c1)Oc1ccc(C(=O)c2ccccc2)cc1	1	·	-11
O=C1CSC(=S)N1CCc1ccc(Cl)cc1	0	·	113*
O=C(CC(Sc1ccccc1C(=O)O)c1ccc(F)cc1)c1ccc(F)cc1 (stereo not given)	-3	·	117*
O=C(CSc1nnc(-c2ccco2)n1-c1cccc2ccccc12)Nc1ccc(C(=O)O)cc1	0	-1	6
C[C@@H]1CN([C@@H](C)CO)C(=O)Cc2cc(NC(=O)Nc3ccccc3)ccc2O[C@@H]1CN(C)Cc1ccc(C(F)(F)F)cc1	-2	-2	119*
Cc1ccc2nc(-c3cccnc3)cc(C(=O)Nc3ccc(S(=O)(=O)NC(C)(C)C)cc3)c2c1	·	2	29
Cc1nc2c(cnn2-c2ccccc2)c(=O)n1NC(=O)Nc1ccc(Cl)c(Cl)c1	0	·	53
COc1ccc(S(=O)(=O)N(C)C[C@@H]2Oc3ccc(NC(=O)Nc4ccc5c(c4)OCO5)cc3CC(=O)N([C@H](C)CO)C[C@@H]2C)cc1	1	1	114*
COc1ccc(S(=O)(=O)Nc2ccc3c(c2)C(=O)N([C@@H](C)CO)C[C@H](C)[C@H](CN(C)Cc2ccc(Cl)c(Cl)c2)O3)cc1	0	·	93*
C[C@H](CO)N1C[C@H](C)[C@H](CN(C)Cc2ccc(Oc3ccccc3)cc2)Oc2ccc(NC(=O)CCCN(C)C)cc2CC1=O	·	-4	11
CC1OC(OC2C(C(=O)O)OC(O[C@H]3CC[C@@]4(C)C(CC[C@]5(C)C4CC=C4C6CC(C)(C)CC[C@]6(C(=O)OC6OC(CO)C(O)C(O)C6O)CC[C@]45C)C3(C)C)C(O)C2O)C(OC2OCC(O)C(O)C2O)C(O)C1O (stereo not given in full)	2	-1	1
O=C(Nc1ccccc1C(=O)O)OCC1c2ccccc2-c2ccccc21	6	-11	18
O=[N+]([O-])c1ccc(CSc2nnc(-c3ccccn3)n2-c2ccccc2)cc1	0	0	7
C[C@@H]1CN([C@H](C)CO)C(=O)c2cc(NC(=O)Nc3cccc4ccccc34)ccc2O[C@@H]1CN(C)Cc1ccc(-c2ccccc2)cc1	·	·	90*
O=C(COc1ccc(Br)cc1)NCC1CCCO1 (stereo not given)	0	·	3
COc1ccc(-n2nnnc2SCC(=O)Nc2ccc(F)cc2)cc1	·	-2	7
O=c1c(-c2c(O)cc(O)c3c(=O)cc(-c4ccc(O)cc4)oc23)c(-c2ccc(O)cc2)oc2cc(O)cc(O)c12	0	3	13
C[C@H]1CN([C@@H](C)CO)C(=O)c2cccc(NC(=O)CCCCCC(=O)Nc3ccccc3N)c2O[C@H]1CN(C)Cc1ccc(-c2ccccc2)cc1	2	·	122*
COC(=O)C1=C(C)N=C2SC(C#N)=C(N)N2C1c1cccs1 (stereo not given)	-1	·	53
C[C@H](CO)N1C[C@H](C)[C@H](CN(C)S(=O)(=O)c2ccc(Cl)cc2)Oc2ccc(NC(=O)Nc3ccc(C(F)(F)F)cc3)cc2CC1=O	-5	0	134*
SMILES	PD-1 reversal	STK33 inh	NOMO-1 viab
CC(C)S(=O)(=O)c1cscc1N1C(=O)c2ccccc2C1=O	1	·	-4
NC(N)=NC(N)=Nc1ccccc1	·	3	-21
Cc1ccc(C)c(N(CC(=O)Nc2ccc(Br)c(Cl)c2)S(C)(=O)=O)c1	0	-1	9
C[C@H](CO)N1C[C@H](C)[C@@H](CN(C)Cc2ccc(-c3ccccc3)cc2)Oc2c(NC(=O)c3ccc(-c4nccs4)cc3)cccc2C1=O	-4	·	87*
O=C(Cc1ccccc1)Nc1cccc(C(=O)OCC(=O)c2ccc(Cl)cc2)c1	0	6	22
C[C@H](CO)N1C[C@H](C)[C@@H](CN(C)Cc2ccncc2)Oc2c(NC(=O)CCCCCC(=O)Nc3ccccc3N)cccc2C1=O	1	·	15
Cc1ccc(S(=O)(=O)Nc2cccc3c2O[C@@H](CN(C)Cc2ccc(Oc4ccccc4)cc2)[C@H](C)CN([C@@H](C)CO)C3=O)cc1	·	·	42
COCCNS(=O)(=O)c1cc([N+](=O)[O-])ccc1C	·	2	34
